The list is not random: actives were taken first. Their share in the collection is about 19%.
ELG1 repair inh – qHTS screen for small molecules that inhibit ELG1-dependent DNA repair in human embryonic kidney (HEK293T) cells expressing luciferase-tagged ELG1; HEK293T ELG1-luciferase reporter, luminescence, 16 h; DNA damage induced by 5-fluorouridine; Potency, µM (titrated, usually from 46.1 µM), without a hit: top-dose activity change, negative = inhibition, most hits filed as inhibitors; 330,000 tested, 2.3% active; AID 504467, 2011; note: potency is the fitted concentration of half-maximal effect; nearly all actives have a fitted effect of over 55% in size
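Quantitative HTS, concentration-response format. 2,000 cells/well co-treated with 5-fluorouridine and compound, 16 hr in 5% CO2 at 37 °C; ONE-Glo luminescence read after 30 min.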
HT1080NT lethal – qHTS for induction of synthetic lethality in tumor cells producing 2HG: qHTS for the HT-1080-NT fibrosarcoma cell line. Potency, µM (titrated, usually from 46.1 µM), for inactives: top-dose activity, negative = less viability, actives largely listed as cytotoxic. AID 686970, 2013. 360,000 tested, 1.6% active. HT-1080-NT fibrosarcoma viability, CellTiter-Glo ATP luminescence, 48 h;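 note: NT is the 2HG producing partner of a matched IDH1 knockdown line; potency is the fitted concentration of half-maximal effect; 0% = DMSO-treated cells and -100% = media-only wells without cells; nearly all actives have a fitted effect of over 55% in size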
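Read-out is CellTiter-Glo luminescence after 10 minutes at room temperature, following 48 hours' compound treatment of HT-1080-NT cells (750 cells/well, RPMI, 5% FBS, 37 degrees C).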
HT1080 IDH1KD tx – qHTS for induction of synthetic lethality in tumor cells producing 2HG: qHTS for the HT-1080-IDH1KD cell line | AID 686971, 2013 | HT-1080 IDH1 knockdown viability, ATP luminescence, 48 h | Potency, µM (top dose mostly 46.1 µM), for inactives: at the top dose activity, negative = toxicity, actives largely listed as cytotoxic | 360,000 tested, 2% active;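 note: potency is the fitted concentration of half-maximal effect; 0% = DMSO wells and -100% = cell-free medium wells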
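Luminescent ATP read-out (CellTiter-Glo, 10 min at room temperature) after 48 h compound exposure at 37 °C gave viability of IDH1-knockdown HT-1080 cells. Activity was normalised to DMSO and cell-free wells, then fitted as concentration-response curves.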
DT40 TDP1 CPT – qHTS for Inhibitors of human tyrosyl-DNA phosphodiesterase 1 (TDP1): qHTS in cells in presence of CPT | 420,000 tested, 12% active | AID 686979, 2013 | Potency, µM (doses to about 46.2 µM), without a hit: at the highest dose activity change, negative = growth inhibition, actives largely listed as inhibitors | chicken DT40 Tdp1-/-;hTDP1 cells + 20 nM CPT, ATP luminescence, 48 h; note: potency is the fitted concentration of half-maximal effect; nearly all actives have a fitted effect of over 55% in size
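Chicken DT40 Tdp1-/- cells stably complemented with human TDP1 were seeded at 400 cells/well in medium containing 20 nM camptothecin, exposed to pin-transferred compounds, and grown at 37 °C for at least 48 hr. Viability was read as ATP luminescence.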
IL-1B inflam inh – qHTS for Inhibitors of Inflammasome Signaling: IL-1-beta AlphaLISA Primary Screen; activity change, % at 57.5 µM; 360,000 tested, 4.7% active; AID 743279, 2014; THP-1 LPS/ATP IL-1B secretion, AlphaLISA, 16 h; stronger effect = lower value; in the data active = activity change below about -50%; inconclusive = mostly about -30% to -49%
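THP-1 cells pretreated 1 hr with compounds (up to 57.5 uM final), then stimulated with LPS (250 ng/mL final) plus ATP (1.25 mM final); secreted IL-1B measured by AlphaLISA after 16 hr, decreased signal indicating inhibition.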
TDP1 cell noCPT – qHTS for Inhibitors of human tyrosyl-DNA phosphodiesterase 1 (TDP1): qHTS in cells in absence of CPT | Potency, µM (highest dose often 46.2 µM), for inactives: at the top dose activity change, negative = growth inhibition, usual class: inhibitors | DT40 Tdp1-/- hTDP1 cells, no CPT, ATP luminescence, 48 h | 420,000 tested, 15% active | AID 686978, 2013; note: potency is the fitted concentration of half-maximal effect; nearly all actives have a fitted effect of over 55% in size
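Growth kinetics read by CellTiter-Glo luminescence after ≥48 hr at 37 °C. Cells: DT40 Tdp1-/- stably carrying human TDP1, 400 per well, compound exposure in the absence of CPT (DMSO vehicle).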
* = called active by the depositor; i = inactive; ? = inconclusive; . = no result given; ! = not confirmed by another sample; [ ] = another dose, or the depositor's remark. Unless noted, calls come from the whole dose curve; as a rule, active = well fitted curve in the direction sought with a large enough effect; inconclusive = small, poorly fitted or top-dose-only effect, or another doubt; inactive = no such curve, though single readings can be large; an effect the other way counts as inactive or inconclusive. Unless noted, % is set by controls: 0 for no effect and ±100 for the full control effect.

SMILES	ELG1 repair inh	HT1080NT lethal	HT1080 IDH1KD tx	DT40 TDP1 CPT	IL-1B inflam inh	TDP1 cell noCPT
CCN1C(=NCc2ccco2)N[C@@H](c2cccc(C(F)(F)F)c2)C(C(=O)OC)=C1C	10%	-3%	-12%	16µM*	0	?
CC(C)Nc1nc(N)c(C(=O)C23CC4CC(CC(C4)C2)C3)s1	1%	-1%	-4%	21µM*	24	?
O=C(Nc1cc(Cl)ccc1Cl)c1cc([N+](=O)[O-])cc(Br)c1O	.	.	.	2%	.	-8%
CN(c1ccccc1)S(=O)(=O)c1cc(C(=O)OCC(=O)c2c(N)n(C)c(=O)n(C)c2=O)ccc1Cl	.	-8%	-1%	26µM*	21	?
COc1cccc2c1CCC1CC(=O)CC[C@@]21C (stereo partly drawn)	.	.	.	-18%	.	?
O=C(Nc1cccc2cccnc12)c1ccccc1Br	.	-1%	-1%	-24%	-7	?
COc1ccc([N+](=O)[O-])cc1NC(=O)CSc1ccc2ccccc2c1	-24%	?	-30%	23µM*	16	?
Cc1ccc(-c2ccc(/C=N/N3C(=O)C4C5C=CC(CC5)C4C3=O)o2)c([N+](=O)[O-])c1 (stereo not drawn)	?	-21%	10%	18µM*	-24	?
COc1ccc2c(c1)[C@]1(C[C@H](O)CO1)C(=O)N2C	.	17%	12%	10%	43	3%
Cc1ccc(/C=N/N=C2/NC(=O)C(CC(=O)N3CCOCC3)S2)cc1 (stereo not drawn)	7%	-16%	5%	4%	16	3%
COc1cccc(C(=O)Nc2ccc3c(C)cc(=O)oc3c2)c1	?	5%	2%	?	?	2%
CCOc1ccc(NC(=O)CSc2nc3c(oc4ccccc43)c(=O)n2-c2ccccc2C)cc1	.	.	.	?	.	23µM*
COCCNC(=S)N/N=C(\C)c1ccc(OC(F)F)cc1	0%	2%	0%	16µM*	-11	3%
CN(CCOc1ccc(Cl)cc1)C(=O)c1cc(-c2ccco2)nc2ccccc12	?	-5%	-14%	?	-81*	?
NC(=O)c1ccsc1NC(=O)COC(=O)CCc1ccccc1	.	-4%	-5%	-10%	14	?
CN(c1ccc(F)cc1)S(=O)(=O)N1CCCC(C(=O)NCc2cccc(Br)c2)C1 (stereo not drawn)	.	.	.	15µM*	.	12µM*
CCc1ccc(CN2CCCC(CNC(=O)c3cc(OC)cc(OC)c3)C2)cc1 (stereo not drawn)	-14%	-27%	-13%	?	?	?
Cn1cnc(S(=O)(=O)N2CCC(C(=O)N3CCN(c4ccccc4F)CC3)CC2)c1	.	.	.	1%	.	-2%
CC1(C(=O)NS(=O)(=O)c2cccc(OC(F)F)c2)CCN1C(=O)CC(c1ccccc1)c1ccccc1 (stereo not drawn)	.	6%	14%	?	49	?
CC(=O)Nc1ccc(NC(=O)CSc2ccc3nnc(CCNS(=O)(=O)c4ccc(C)cc4)n3n2)cc1	-2%	0%	-4%	-12%	15	29%
CC(c1ccccc1C(O)c1ccccc1)N(C)C (stereo not drawn)	-1%	-6%	4%	-6%	-10	-1%
Cc1ccsc1CN(C)C(=O)c1ccc(Oc2ccccc2)cc1	?	-4%	-2%	-16%	-3	-30%
COc1ccccc1CNC(=O)C(NS(=O)(=O)c1cccs1)C(C)C (stereo not drawn)	.	.	.	-22%	.	?
c1ccc(-c2cn(C[C@H]3CC[C@@H]([C@@H]4CC[C@H](Cn5cc(-c6ccccc6)nn5)O4)O3)nn2)cc1	-2%	-11%	-17%	26µM*	-14	?
Cc1cnc2c(c1SCC(=O)NCc1ccc(F)cc1)c(=O)n(C)c(=O)n2C	.	.	.	-4%	.	-26%
SMILES	ELG1 repair inh	HT1080NT lethal	HT1080 IDH1KD tx	DT40 TDP1 CPT	IL-1B inflam inh	TDP1 cell noCPT
Cc1ccc(S(=O)(=O)CCSC(=N)N)cc1	?	?	?	?	-115*	16µM*
COc1ccc(OC)c(NC(=O)NC2CCCc3ccccc32)c1 (stereo not drawn)	0%	-6%	-10%	-26%	3	0%
Cc1ccc(NC(=O)C2CCC(CNS(=O)(=O)c3cccs3)CC2)cc1C (stereo not drawn)	.	.	.	15µM*	.	15µM*
COc1cc2ccc(=O)oc2c(O)c1O	.	-1%	-9%	21µM*!	50	?
CCN(CC)C(=O)Cn1cc(SCC(=O)NC)c2ccccc21	6%	19%	?	5%	-5	1%
Cc1cc(Br)cn2c(Cc3cccc(F)c3)c(-c3ccc(Cl)cc3)nc12	.	?	?	?	48	?
CCc1nc2c(OCC(=O)c3ccc(Cl)cc3Cl)cccn2c1N(C)C(=O)c1cccs1	.	?	?	16µM*	?	18µM*
O=[N+]([O-])c1nccn1CCCCCCCCCCCN1CCOCC1	.	-6%	-19%	?	-1	?
Cc1ccc(CN2CCSc3ccc(C(=O)N4CCOCC4)cc32)cc1	3%	-1%	-1%	?	-19	-19%
COc1ccc(N2C(=O)[C@@H]3C[C@H]2CN3Cc2cccn2-c2ccccn2)cc1Cl	.	.	.	1%[9.04 µM]	.	-27%
O=C(Oc1ccc2ccccc2c1Br)N1CCCCCC1	?	-1%	?	?	14	21µM*
Cc1sc2nc(CN(Cc3cccs3)C(=O)NC3CCCCC3)[nH]c(=O)c2c1C	9.2µM*	?	?	23µM*	?	?
COCCNC(=S)N/N=C(\C)c1cc2ccccc2o1	?	18%	15%	?	12	18µM*
